According to PubChem BioAssay (EPA / NIEHS):
Calls of active or inactive are those of the source. Rule for the calls: active = hit-call score of the fitted dose curve at least 0.9, where 1 is the maximum; inactive = score below 0.9.

Target: Bile acid receptor (Homo sapiens) (UniProt Q96RI1)
Assay: ATG_IR1_CIS: Attagene CIS-FACTORIAL HepG2 Assay for human Nuclear Receptor Subfamily 1 Group H Member 4 (NR1H4), IR1 submotif (AID 2282946)
Conditions: IR1 reporter transcription, actives raise or lower the signal
Experimental: ATG_CIS is a cell-based, multiplexed-readout assay that uses HepG2, a human liver cell line, with measurements taken at 24 hours after chemical dosing in a 24-well plate.ATG_IR1_CIS is one of 52 assay component(s) measured or calculated from the ATG_CIS assay. It is designed to make measurements of mRNA induction, a form of inducible reporter, as detected with fluorescence intensity signals by Reverse transcription polymerase chain reaction (RT-PCR) and Capillary electrophoresis technology.Data from the assay component ATG_IR1_CIS was analyzed into 1 assay endpoint. This assay endpoint, ATG_IR1_CIS, was analyzed with bidirectional fitting relative to DMSO as the negative control and baseline of activity. Using a type of inducible reporter, measures of mRNA for gain or loss-of-signal activity can be used to understand the reporter gene at the transcription factor-level as they relate to the gene NR1H4. Furthermore, this assay endpoint can be referred to as a primary readout, because this assay has produced multiple assay endpoints where this one serves a reporter gene function. To generalize the intended target to other relatable targets, this assay endpoint is annotated to the nuclear receptor intended target family, where the subfamily is non-steroidal.
Human liver HepG2 cells are transiently transfected with multiple reporter transcription units (MRTUs) in 6-well plates using FuGene 6 reagent (Roche; 3 ml FuGene/1 mg DNA). The MRTU constructs are regulated by a cis-regulating element (promoter). […] A major difference between the CIS and TRANS system is that in CIS activities of endogenous TFs are measured, whereas the TRANS assay evaluates changes in activities of exogenous, chimeric NR-Gal4 proteins. […] At the end of 24 hour incubation, total RNA was isolated using TriZol reagent (Invitrogen). The isolated RNA is then reverse-transcribed using oligo(dT) primer and Mo-MLV reverse transcriptase (Invitrogen) with DNAse I (Ambion) treatment for 30 min. The one-tenth of the produced cDNA was amplified by PCR using Taq DNA polymerase (Invitrogen) and two reporter sequence-specific primers. The PCR products were fluorescently labeled by primer extension with 6-arboxyfluorescein (6-FAM) 5'-labeled reporter sequence-specific primer (2 min at 95 C, 20 s at 68 C and 10 min at 72 C) and these products were digested with 5U of HpaI (New England Biolabs) for 2h at 37 C. The fragments were purified using Qiaquick PCR columns (Qiagen), analyzed on an ABI 3130xL genetic analyzer (Applied Biosystems) with peak positions identified by using a set of X-rhodamine (ROX)-labeled MapMarker1000 molecular weight standards (BioVentures). The raw capillary electrophoresis data was processed using Attagraph software (Attagene).

Sequence of Bile acid receptor (Homo sapiens) (Q96RI1 whole entry, looked up): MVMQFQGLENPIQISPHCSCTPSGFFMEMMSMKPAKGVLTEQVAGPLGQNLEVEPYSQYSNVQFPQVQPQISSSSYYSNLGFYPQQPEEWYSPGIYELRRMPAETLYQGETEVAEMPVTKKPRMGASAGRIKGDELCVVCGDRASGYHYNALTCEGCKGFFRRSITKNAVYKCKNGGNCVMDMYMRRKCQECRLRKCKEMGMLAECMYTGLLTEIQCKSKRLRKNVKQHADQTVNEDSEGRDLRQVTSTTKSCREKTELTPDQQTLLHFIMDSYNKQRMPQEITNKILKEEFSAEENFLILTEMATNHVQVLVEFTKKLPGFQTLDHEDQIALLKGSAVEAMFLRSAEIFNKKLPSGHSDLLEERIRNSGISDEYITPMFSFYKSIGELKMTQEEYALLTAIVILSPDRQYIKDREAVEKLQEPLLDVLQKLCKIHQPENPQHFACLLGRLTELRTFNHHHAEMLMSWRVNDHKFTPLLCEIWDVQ

| SMILES | outcome |
| --- | --- |
| O=c1cccc[nH]1 | inactive |
| CC(C)CCCC(C)CCO (stereo not given) | inactive |
| O=S(=O)(O)c1ccc(Cl)cc1 | inactive |
| FC(F)(F)C(F)(F)C(F)(F)C(F)(F)C(F)(F)C(F)(F)CC[Si](Cl)(Cl)Cl | inactive |
| CC(=O)c1ccccc1N | inactive |
| FC(F)(F)C(F)(F)C(F)(F)CC1CO1 (stereo not given) | inactive |
| CSc1ccc(O)cc1C | inactive |
| OCC(O)CC(F)(F)C(F)(F)C(F)(F)C(F)(F)C(F)(F)C(F)(F)C(F)(F)C(F)(F)F (stereo not given) | inactive |
| O=C1c2ccccc2C(=O)c2c(Cl)cccc21 | inactive |
| CCOC(=O)CCC(C)=O | inactive |
| CCC(C)CO (stereo not given) | inactive |
| COC(=O)c1ccc(C=O)cc1 | inactive |
| CN1CN(C)CN(C)C1 | inactive |
| O=C(F)C1(F)C(F)(F)C(F)(F)C(F)(F)C(F)(F)C1(F)F | inactive |
| CCOCOCC | inactive |
| Nc1cc([N+](=O)[O-])cc(Cl)c1O | inactive |
| C#CC(O)CCC (stereo not given) | inactive |
| CC1=CCC2C(=O)OC(=O)C2C1 (stereo not given) | inactive |
| CCC(Cc1c(I)cc(I)c(N)c1I)C(=O)O (stereo not given) | inactive |
| O=c1[nH]cccc1O | inactive |

| SMILES | outcome |
| --- | --- |
| O=C(Cl)C(F)(F)C(F)(F)C(F)(F)C(F)(F)C(F)(F)C(F)(F)C(F)(F)F | inactive |
| O=C1c2c(O)ccc(Nc3ccc(CCO)cc3)c2C(=O)c2c([N+](=O)[O-])ccc(O)c21 | inactive |
| O=C(O)C(F)(F)C(F)(F)C(F)(F)C(=O)O | inactive |
| O=C(Cl)C(F)(F)C(F)(F)C(F)(F)C(F)(F)C(F)(F)C(F)(F)F | inactive |
| CCc1cccc(C)c1N(C(=O)C(=O)O)C(C)COC (stereo not given) | inactive |
| CCCCCCCCn1sc(Cl)c(Cl)c1=O | inactive |
| C[C@]12CC[C@H]3C(=CCc4cc(O)ccc43)[C@@H]1CCC2=O | inactive |
| CC(C)(C)c1cc(Cc2cc(C(C)(C)C)c(O)c(C(C)(C)C)c2)cc(C(C)(C)C)c1O | inactive |
| CCCCOC(=O)C(C)O (stereo not given) | inactive |
| Cc1ccc([N+](=O)[O-])c(C)c1 | inactive |
| Oc1ccc(C2(c3ccc(O)c(C4CCCCC4)c3)CCCCC2)cc1C1CCCCC1 | inactive |
| N#Cc1ccccc1O | inactive |
| CCCCCCCC/C=C\CCCCCCCC(=O)N(C)CC(=O)O | inactive |
| OCC(O)CC(F)(F)C(F)(F)C(F)(F)C(F)(F)F (stereo not given) | inactive |
| CCN(CC)c1ccc(C=O)cc1 | inactive |
| OCCCCC(F)(F)C(F)(F)C(F)(F)C(F)(F)F | inactive |
| CCCCCCCCCCCCCCCCC | inactive |
| CC(C)C(=O)OCc1ccccc1 | inactive |
| CCc1ccc(C)nc1 | inactive |
| CCCCCCCCCc1ccc(OCCO)cc1 | inactive |
